Experimental findings from PubChem BioAssay (Tox21) are described below.

Molecules are shown by their SMILES. Values without a mark were called inactive. Results filed as inconclusive are left out. Calls of active or inactive are those of the source. Unless noted, calls follow the shape of the dose curve; as a rule, active = well fitted curve in the direction sought with a large enough effect in the repeat runs; inconclusive = weak or mixed curves; inactive = no such curve, though single readings can be large; an effect the other way counts as inactive or inconclusive.

The nature of assay [1]: qHTS assay to identify small molecule antagonists of the retinoid acid receptor (RAR) signaling pathway - cell viability counter screen (AID 1159551). Also: nearly all actives have a fitted effect of over 35% in size. Summed up:
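ATP-based viability, C3RL4 cells, 6 h at 37 C with 1 uM final retinol co-added after compound; luminescence read 30 min post CellTiter-Glo, RT.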
(In general: qHTS replaces the single test concentration by a dilution series.)

Assay [2] can be described thus: qHTS assay to identify small molecule antagonists of the retinoic acid receptor (RAR) signaling pathway (AID 1159552; also: nearly all actives have a fitted effect of over 50% in size). Summed up:
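Cells of the C3RL4 line were seeded, incubated overnight, then dosed with compounds in DMSO followed immediately by retinol (1 uM final). Six hours later luciferase detection reagent went in; signal was measured after 30 min at RT.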

The nature of assay [3]: qHTS assay to identify small molecule agonists of the retinoic acid receptor (RAR) signaling pathway (AID 1159553). Also: potency is read from the fitted curve at half-maximal effect. Summed up: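 Quantitative high-throughput format: the Tox21 10K library was tested on C3RL4 RARE-luciferase cells for 6 hr at 37 C and 5% CO2, with luminescence measured after a 30 min room-temperature reagent step.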
Assay [4] in a line: qHTS assay to identify small molecule antagonists of the estrogen related receptor (ERR) signaling pathway from Tox21 library - cell viability counter screen (AID 1224834). Also: nearly all actives have a fitted effect of over 30% in size. Summed up: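 Compounds in DMSO were pinned onto ERR cells that had been incubated for 6 h, and the plates were held at 37 C for 17.5 h. CellTiter-Fluor reagent was then added and fluorescence was measured after 30 min.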

The target of assay [5] is Luciferin 4-monooxygenase (Photinus pyralis) (UniProt P08659). As to the kind of experiment: qHTS assay to identify small molecule inhibitors of firefly luciferase (AID 1224835). Also: nearly all actives have a fitted effect of over 25% in size. Also: potency is read from the fitted curve at half-maximal effect. Summed up:
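Inhibition of purified Photinus luciferase is measured by luminescence. Substrate levels (D-luciferin, ATP) sit at their KM values. Each compound is tested in a concentration series.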

Assay [6] can be described thus: qHTS assay to identify small molecule agonists of the constitutive androstane receptor (CAR) signaling pathway - cell viability counter screen (AID 1224836). Also: nearly all actives have a fitted effect of over 45% in size. A digest of the protocol: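 HepG2-CYP2B6-hCAR, 2500 cells/well, 4 h pre-incubation; cpd 15 conc + PK11195 0.75 uM final; 23 h, 37 C/5% CO2; CellTiter-Fluor, fluorescence.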
Assay [7] can be described thus: qHTS assay to identify small molecule antagonists of the constitutive androstane receptor (CAR) signaling pathway - cell viability counter screen (AID 1224837). Also: nearly all actives have a fitted effect of over 45% in size. A digest of the protocol: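 Cells are seeded, rested 4 hr at 37 C/5% CO2, dosed with compound (15-point series) and 50 nM CITCO, incubated a further 23 hr, and then CellTiter-Fluor reagent is added before fluorescence is read. The line is HepG2 with stable hCAR and CYP2B6-2.2kb.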

Assay [8] in a line: qHTS assay to identify small molecule antagonists of the estrogen related receptor signaling pathway with the pleiotropic PPARgamma coactivator (PGC) from Tox21 10K library - cell viability counter screen (AID 1224840; active = well fitted cell-killing curve with a large enough effect in the repeat runs, not every such curve was filed as active; also: nearly all actives have a fitted effect of over 40% in size). Summed up:
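Cell viability is measured by CellTiter-Fluor fluorescence in PGC/ERR cells that receive compounds after a 6-hour attachment period and are then incubated 17.5 hours at 37 C.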

Assay [9] concerns the target Thyrotropin receptor (Homo sapiens) (UniProt P16473). In words: qHTS assay to identify small molecule agonists of the thyroid stimulating hormone receptor (TSHR) signaling pathway (AID 1224843; calls by dose curve; also: nearly all actives have a fitted effect of over 45% in size). A digest of the protocol:
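A cell-based cAMP HTRF format was run in TSHR-transfected HEK293 cells, 800 per well. Treatment: 30 min, room temperature. Detection: 1 h with labelled cAMP and anti-cAMP cryptate. Concentration-response over 15 points, three replicates.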

A short description of assay [10]: qHTS assay to identify small molecule agonists of H2AX (AID 1224845; active = well fitted activation curve with a large enough effect in the signal ratio in the repeat runs, not every such curve was filed as active; the % refers to the signal ratio). Summed up:
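Phospho-H2AX Ser139 measured by HTRF (ex 320 nm; em 665 and 620 nm) after 24 hr antibody incubation. Compounds, 15 concentrations, 0.76% DMSO, were applied to CHO-K1 cells for 3hr at 37C before lysis.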

Assay [11] is described as follows: qHTS assay to identify small molecule agonists of the hypoxia (HIF-1) signaling pathway (AID 1224846; active = well fitted activation curve with a large enough effect in the signal ratio in the repeat runs, not every such curve was filed as active; the % refers to the signal ratio). Summed up:
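Agonist mode reporter screen. ME-180 cells stably expressing bla under HRE control received test compounds in DMSO for 17 hrs (37C, 5% CO2), and beta-lactamase activity was then detected with the CCF4-AM FRET substrate.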

Assay [12] is described as follows: qHTS assay to identify small molecule agonists of H2AX - cell viability counter screen (AID 1224847; calls by dose curve;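 also: wild-type CHO-K1 cells; top concentration of the series differs between compounds; nearly all actives have a fitted effect of over 30% in size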). Summed up: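 Cells plated first: CHO-K1, 1000 per well in 10% FBS medium, incubated overnight at 37C. Then 15-point compound titration added (final DMSO 0.76%) for 3 hr. Finally CellTiter-Glo added and luminescence read.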
Assay [13] is described as follows: qHTS RealTime-Glo MT Cell Viability Assay in HepG2 cells - 24 hour (AID 1224867). Also: nearly all actives have a fitted effect of over 50% in size. Summed up: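 qHTS, HepG2, 600 cells/well, RealTime-Glo (NanoLuc + prosubstrate) added with cells; 5 h preincubation; DMSO compound addition; 37 C; luminescence at 0/8/16/24/32/40 h.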
Assay [14] concerns the target Nuclear receptor subfamily 1 group I member 3 (Homo sapiens) (UniProt Q14994). As to the kind of experiment: qHTS assay to identify small molecule antagonists of the constitutive androstane receptor (CAR) signaling pathway (AID 1224838).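 Also: HepG2 cells stably expressing hCAR with CYP2B6 luciferase reporter stimulated by CITCO; nearly all actives have a fitted effect of over 40% in size.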 Summed up:
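Luminescence from a CYP2B6-2.2kb promoter reporter in hCAR-expressing HepG2 cells reflects CAR signaling. Cells received compounds at 15 concentrations and 50 nM CITCO (final), then incubated 24 h at 37 C/5% CO2.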

Assay [15] is described as follows: qHTS assay to identify small molecule agonists of the estrogen related receptor signaling pathway with the pleiotropic PPARgamma coactivator (PGC) from Tox21 10K library (AID 1224842). Also: nearly all actives have a fitted effect of over 15% in size. A digest of the protocol: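 Luminescence from One-Glo (30 min, room temperature) measured after PGC/ERR cells had 18 h at 37 C with pinned compound (23 nL in DMSO). Cells had been seeded at 2,000 per well and pre-incubated 6 h.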

Assay [16] in a line: qHTS assay to identify small molecule agonists of the hypoxia (HIF-1) signaling pathway - cell viability counter screen (AID 1224844; calls by dose curve; also: nearly all actives have a fitted effect of over 50% in size). Summed up:
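Viability counter screen: HRE-bla ME-180 cells plated 5 hrs before compound addition, treated 17 hrs at 37C and 5% CO2, then CellTiter-Glo added after the FRET reporter read; luminescence after 30 min.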

Assay [17] is described as follows: qHTS assay to identify small molecule antagonists of the estrogen related receptor (ERR) signaling pathway from Tox21 library (AID 1224848). Also: nearly all actives have a fitted effect of over 50% in size. Summed up: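 ERR cell line, 2,000 cells/well. 6 h settle, then compound (DMSO) added; 18 h at 37 C; ONE-Glo luminescence after 30 min RT.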
Assay [18] is described as follows: qHTS assay to identify small molecule agonists of the estrogen related receptor (ERR) signaling pathway from Tox21 library (AID 1224849; calls by dose curve; also: nearly all actives have a fitted effect of over 15% in size). To be noted: ERR reporter cell line, ONE-Glo luciferase, 18 h; at 92.4 µM (top of the series) unless noted. A digest of the protocol:
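Quantitative HTS in agonist format: NTP ERR cell line, compounds transferred in DMSO after 6 h plating, 18 h incubation at 37 C, ONE-Glo luminescence endpoint.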

A short description of assay [19]: qHTS assay to identify small molecule antagonists of the estrogen related receptor signaling pathway with the pleiotropic PPARgamma coactivator (PGC) from Tox21 10K library (AID 1224841; call rule not given here). A digest of the protocol: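 Cells stably carrying the PGC/ERR reporter, seeded at 2,000 per well, received pin-transferred compounds 6 h post-plating. Exposure lasted 18 h at 37 C. Signal: One-Glo luminescence.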
% is scaled to controls: 0 for no effect and ±100 for the full control effect.

Chain of Luciferin 4-monooxygenase (Photinus pyralis) (P08659 whole entry, looked up): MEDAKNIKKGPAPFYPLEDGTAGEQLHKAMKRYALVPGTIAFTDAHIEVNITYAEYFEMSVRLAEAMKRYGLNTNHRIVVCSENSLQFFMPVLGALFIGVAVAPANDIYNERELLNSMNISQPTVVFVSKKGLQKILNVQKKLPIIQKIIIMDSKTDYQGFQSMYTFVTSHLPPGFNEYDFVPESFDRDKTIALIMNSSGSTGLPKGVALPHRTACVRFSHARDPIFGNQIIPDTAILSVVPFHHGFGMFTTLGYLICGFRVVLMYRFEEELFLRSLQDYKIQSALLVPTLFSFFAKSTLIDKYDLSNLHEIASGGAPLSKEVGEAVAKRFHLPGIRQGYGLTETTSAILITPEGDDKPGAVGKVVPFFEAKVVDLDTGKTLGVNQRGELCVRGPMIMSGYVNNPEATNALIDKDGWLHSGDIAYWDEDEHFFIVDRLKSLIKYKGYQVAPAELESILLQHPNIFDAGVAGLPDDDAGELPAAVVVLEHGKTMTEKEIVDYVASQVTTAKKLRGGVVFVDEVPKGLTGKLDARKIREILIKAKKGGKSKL
Chain of Thyrotropin receptor (Homo sapiens) (P16473 whole entry, looked up): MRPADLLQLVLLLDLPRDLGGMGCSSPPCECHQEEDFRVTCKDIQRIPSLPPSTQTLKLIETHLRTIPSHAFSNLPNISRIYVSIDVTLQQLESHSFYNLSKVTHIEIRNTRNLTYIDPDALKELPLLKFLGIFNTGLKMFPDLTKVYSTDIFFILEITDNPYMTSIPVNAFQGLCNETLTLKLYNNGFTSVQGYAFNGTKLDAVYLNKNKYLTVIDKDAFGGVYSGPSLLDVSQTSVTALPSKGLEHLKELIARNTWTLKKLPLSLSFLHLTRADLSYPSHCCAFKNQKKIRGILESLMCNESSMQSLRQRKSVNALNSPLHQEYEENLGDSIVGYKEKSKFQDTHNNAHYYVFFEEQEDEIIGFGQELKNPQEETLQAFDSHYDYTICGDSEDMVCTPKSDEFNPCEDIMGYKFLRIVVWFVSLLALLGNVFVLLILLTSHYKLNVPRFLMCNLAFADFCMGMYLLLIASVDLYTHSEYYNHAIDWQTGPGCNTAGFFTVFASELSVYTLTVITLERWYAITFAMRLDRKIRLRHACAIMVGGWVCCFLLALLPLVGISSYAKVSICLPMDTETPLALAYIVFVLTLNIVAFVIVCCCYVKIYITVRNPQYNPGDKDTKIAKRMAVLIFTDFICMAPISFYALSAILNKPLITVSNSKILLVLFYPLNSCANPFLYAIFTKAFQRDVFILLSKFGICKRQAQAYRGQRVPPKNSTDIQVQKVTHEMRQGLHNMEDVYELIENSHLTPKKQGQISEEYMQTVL
Chain of Nuclear receptor subfamily 1 group I member 3 (Homo sapiens) (Q14994 whole entry, looked up): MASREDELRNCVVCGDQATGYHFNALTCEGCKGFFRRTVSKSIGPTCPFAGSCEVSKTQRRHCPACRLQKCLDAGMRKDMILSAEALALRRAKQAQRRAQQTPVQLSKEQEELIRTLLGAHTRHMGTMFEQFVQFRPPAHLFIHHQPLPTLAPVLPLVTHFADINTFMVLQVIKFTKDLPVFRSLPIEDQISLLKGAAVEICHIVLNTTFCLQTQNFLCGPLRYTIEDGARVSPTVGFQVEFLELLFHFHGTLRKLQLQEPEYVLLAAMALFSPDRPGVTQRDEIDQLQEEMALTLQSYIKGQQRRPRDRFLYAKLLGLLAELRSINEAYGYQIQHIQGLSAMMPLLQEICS

With `C=CC(C)(CCC=C(C)C)OC(=O)C(C)C` (stereo not given), the result in assay [1], in [2], in assay [4], in [6], in assay [7] and in assay [8] was inactive. For the same compound, the compound was called inactive in assay [10], in assay [11], in assay [12] and in [13]. The Potency entry in [3], in assay [5] and in assay [9] was “inactive” throughout.
Turning to `CC(C)C[P+](C)(CC(C)C)CC(C)C`, the outcome in assay [1], in assay [2], in assay [4], in assay [6], in assay [14] and in assay [8] was inactive. For the same compound, the result in assay [16], in assay [10], in assay [11], in [12], in assay [17] and in [13] was inactive. In addition, the Potency result in assay [3], in assay [5], in assay [15] and in [9] was “inactive” each time. For the same compound, the activity change, positive = activation in [18] is -12.2%.
`CCCCCCC(=O)c1ccccc1`: the call in assay [1], in assay [2], in assay [4], in assay [6], in assay [14] and in assay [8] was inactive. The outcome in assay [16], in assay [10], in assay [11], in assay [12], in assay [17] and in assay [13] was inactive. Further, the figures for the Potency in assay [3] and in [5] were 54.5 µM (active) and 7.1 µM (active), respectively. Also, the Potency result in assay [19], in assay [15] and in assay [9] was “inactive” throughout. Further, the activity change, positive = activation in assay [18] was 3.5%.
As for `CCC(C)(C)C`, the compound was classed as inactive in assay [1], in assay [2], in assay [4], in assay [6], in [8] and in assay [16]. Also, the outcome in assay [10], in assay [11], in assay [12], in [17] and in assay [13] was inactive. Also, the Potency entry in assay [3], in assay [5], in [19], in assay [15] and in [9] was “inactive” throughout. Besides, the activity change, positive = activation in assay [18] was -3.65%.
